Test results as given in PubChem BioAssay (NCATS).
A number with no mark means an inactive call. Records with an inconclusive call do not appear. Entries that show only a call come without a potency. Active and inactive are the calls of the source. Unless noted, the call rests on the fitted dose curve; in most records, active means well fitted curve in the direction sought with a large enough effect; inconclusive means small, poorly fitted or top-dose-only effect, or another doubt; inactive means no such curve, though single readings can be large; an effect the other way counts as inactive or inconclusive.

What was measured:
[1] = molecular target: Thyrotropin receptor (Homo sapiens) (UniProt P16473); experiment: qHTS Assay for Antagonists of the Thyroid Stimulating Hormone Receptor (AID 488980); further: series mostly up to about 58 µM
Procedure, shortened: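 Inhibition of TSH-stimulated cAMP accumulation was quantified by homogeneous time-resolved FRET in TSHR-transfected HEK293 cells. Agonist: TSH, 4 nM final (EC80).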

[2] = molecular target: D(1A) dopamine receptor (Homo sapiens) (UniProt P21728); experiment: HTS Assay for Allosteric Agonists of the Human D1 Dopamine Receptor: Primary Screen for Potentiators (AID 488982)
Procedure, shortened: (§1)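 Calcium flux in an inducible, force-coupled HEK293 Trex D1 line (overnight at 30 C): agonist mode is the 180 s kinetic read after compound; potentiator mode is the following 180 s read after dopamine at EC20.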

[3] = molecular target: D(1A) dopamine receptor (Homo sapiens) (UniProt P21728); experiment: HTS Assay for Allosteric Agonists of the Human D1 Dopamine Receptor: Primary Screen for Antagonists (AID 488983);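 further: calcium flux response to an EC80 dopamine challenge measured with no-wash dye; nearly all actives have a fitted effect of over 65% in size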
Procedure, shortened: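 Kinetic fluorescence at 1 cycle/sec tracked intracellular calcium in force-coupled, tetracycline-inducible HEK293 T-REx D1 cells. Loss of response to an EC80 dopamine dose, given 180 s after compound, marked antagonists.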

[4] = Validation screen for small molecules that induce genotoxicity in human embryonic kidney (HEK293T) cells expressing luciferase-tagged ELG1 (AID 493106)
Procedure, shortened: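 Cells were dispensed at 2,000 per well, then 23 nL compound or DMSO was pinned in. After 16 hr at 37 °C and 5% CO2, ONE-Glo reagent was added. Luciferase activity was measured following 30 min at room temperature.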

[5] = molecular target: ATPase family AAA domain-containing protein 5 (Homo sapiens) (UniProt Q96QE3); experiment: Validation screen for small molecules that inhibit ELG1-dependent DNA repair in human embryonic kidney (HEK293T) cells expressing luciferase-tagged ELG1 (AID 493107); further: nearly all actives have a fitted effect of over 70% in size; further: potency means the concentration at half of the fitted maximal effect
Procedure, shortened: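 Cells are dispensed in 1536-well format, then 5-fluorouridine and compound are pinned in. After a 16 hr incubation at 37 °C and 5% CO2, ONE-Glo is added and luciferase measured on a CCD imager.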

[6] = molecular target: Thyrotropin-releasing hormone receptor (Homo sapiens) (UniProt P34981); experiment: qHTS for Small Molecule Agonists and Allosteric Enhancers of Human TRH Receptor: Validation Screen for Agonists (AID 493127;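 active means calcium activation more than 3 SD above the typical response in the agonist read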;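 further: intracellular calcium rise by fluo-8 fluorescence before TRH EC20 addition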); conditions: TRH receptor agonist cell assay; at 2 µM; stronger effect = higher value
Procedure, shortened: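 Compounds are added by online pintool to dye-loaded TRHR cells while fluorescence is recorded every second. A rise in calcium signal during the agonist read marks activation; a later 10 nM TRH addition (EC20) serves the separate enhancer mode.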

[7] = molecular target: D(1A) dopamine receptor (Homo sapiens) (UniProt P21728); experiment: HTS Assay for Allosteric Agonists of the Human D1 Dopamine Receptor: Primary Screen for Agonists (AID 488981); further: potency means the concentration at half of the fitted maximal effect
Procedure, shortened: as §1

Chain of Thyrotropin receptor (Homo sapiens) (P16473 whole entry, looked up): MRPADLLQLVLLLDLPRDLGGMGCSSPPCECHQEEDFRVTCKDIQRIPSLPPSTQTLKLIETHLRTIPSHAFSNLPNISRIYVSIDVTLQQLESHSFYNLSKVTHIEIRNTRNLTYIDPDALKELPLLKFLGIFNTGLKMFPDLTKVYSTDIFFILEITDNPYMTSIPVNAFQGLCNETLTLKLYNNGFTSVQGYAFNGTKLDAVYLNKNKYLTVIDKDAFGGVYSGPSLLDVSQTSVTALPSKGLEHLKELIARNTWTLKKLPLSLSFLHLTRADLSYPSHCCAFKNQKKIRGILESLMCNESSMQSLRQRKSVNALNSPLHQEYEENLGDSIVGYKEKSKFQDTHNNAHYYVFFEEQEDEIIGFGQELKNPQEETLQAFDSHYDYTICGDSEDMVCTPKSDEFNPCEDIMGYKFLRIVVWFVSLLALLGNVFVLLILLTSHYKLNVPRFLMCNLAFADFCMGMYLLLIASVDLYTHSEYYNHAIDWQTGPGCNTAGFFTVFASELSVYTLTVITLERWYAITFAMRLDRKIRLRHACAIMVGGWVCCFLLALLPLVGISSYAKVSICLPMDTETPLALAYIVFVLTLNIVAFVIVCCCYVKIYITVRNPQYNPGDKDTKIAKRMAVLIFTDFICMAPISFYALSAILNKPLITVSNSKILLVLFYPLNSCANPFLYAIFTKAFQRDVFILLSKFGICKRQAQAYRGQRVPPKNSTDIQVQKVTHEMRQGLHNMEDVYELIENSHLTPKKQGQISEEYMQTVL
Chain of D(1A) dopamine receptor (Homo sapiens) (P21728 whole entry, looked up): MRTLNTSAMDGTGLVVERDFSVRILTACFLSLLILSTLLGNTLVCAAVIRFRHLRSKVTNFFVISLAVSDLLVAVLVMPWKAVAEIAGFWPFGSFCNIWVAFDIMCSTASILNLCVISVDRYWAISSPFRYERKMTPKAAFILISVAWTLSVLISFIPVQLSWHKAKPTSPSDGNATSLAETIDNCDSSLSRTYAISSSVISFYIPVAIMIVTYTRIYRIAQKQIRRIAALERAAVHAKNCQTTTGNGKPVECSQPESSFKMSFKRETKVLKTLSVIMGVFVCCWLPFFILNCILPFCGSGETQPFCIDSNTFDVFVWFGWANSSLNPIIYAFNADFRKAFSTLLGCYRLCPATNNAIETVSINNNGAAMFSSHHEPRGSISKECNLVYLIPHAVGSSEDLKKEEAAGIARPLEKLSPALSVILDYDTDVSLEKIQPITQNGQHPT
Chain of Thyrotropin-releasing hormone receptor (Homo sapiens) (P34981 whole entry, looked up): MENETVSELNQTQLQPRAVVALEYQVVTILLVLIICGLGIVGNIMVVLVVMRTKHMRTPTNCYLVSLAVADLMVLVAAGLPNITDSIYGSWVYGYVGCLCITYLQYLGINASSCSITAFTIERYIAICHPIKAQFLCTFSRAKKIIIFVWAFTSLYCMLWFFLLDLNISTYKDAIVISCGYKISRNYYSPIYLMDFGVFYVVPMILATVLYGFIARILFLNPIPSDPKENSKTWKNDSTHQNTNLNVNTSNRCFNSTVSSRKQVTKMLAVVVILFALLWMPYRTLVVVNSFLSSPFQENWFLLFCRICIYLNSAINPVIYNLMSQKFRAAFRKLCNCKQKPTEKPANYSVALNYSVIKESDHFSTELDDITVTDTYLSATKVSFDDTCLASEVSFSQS
Chain of ATPase family AAA domain-containing protein 5 (Homo sapiens) (Q96QE3 whole entry, looked up, the tested form may be a part): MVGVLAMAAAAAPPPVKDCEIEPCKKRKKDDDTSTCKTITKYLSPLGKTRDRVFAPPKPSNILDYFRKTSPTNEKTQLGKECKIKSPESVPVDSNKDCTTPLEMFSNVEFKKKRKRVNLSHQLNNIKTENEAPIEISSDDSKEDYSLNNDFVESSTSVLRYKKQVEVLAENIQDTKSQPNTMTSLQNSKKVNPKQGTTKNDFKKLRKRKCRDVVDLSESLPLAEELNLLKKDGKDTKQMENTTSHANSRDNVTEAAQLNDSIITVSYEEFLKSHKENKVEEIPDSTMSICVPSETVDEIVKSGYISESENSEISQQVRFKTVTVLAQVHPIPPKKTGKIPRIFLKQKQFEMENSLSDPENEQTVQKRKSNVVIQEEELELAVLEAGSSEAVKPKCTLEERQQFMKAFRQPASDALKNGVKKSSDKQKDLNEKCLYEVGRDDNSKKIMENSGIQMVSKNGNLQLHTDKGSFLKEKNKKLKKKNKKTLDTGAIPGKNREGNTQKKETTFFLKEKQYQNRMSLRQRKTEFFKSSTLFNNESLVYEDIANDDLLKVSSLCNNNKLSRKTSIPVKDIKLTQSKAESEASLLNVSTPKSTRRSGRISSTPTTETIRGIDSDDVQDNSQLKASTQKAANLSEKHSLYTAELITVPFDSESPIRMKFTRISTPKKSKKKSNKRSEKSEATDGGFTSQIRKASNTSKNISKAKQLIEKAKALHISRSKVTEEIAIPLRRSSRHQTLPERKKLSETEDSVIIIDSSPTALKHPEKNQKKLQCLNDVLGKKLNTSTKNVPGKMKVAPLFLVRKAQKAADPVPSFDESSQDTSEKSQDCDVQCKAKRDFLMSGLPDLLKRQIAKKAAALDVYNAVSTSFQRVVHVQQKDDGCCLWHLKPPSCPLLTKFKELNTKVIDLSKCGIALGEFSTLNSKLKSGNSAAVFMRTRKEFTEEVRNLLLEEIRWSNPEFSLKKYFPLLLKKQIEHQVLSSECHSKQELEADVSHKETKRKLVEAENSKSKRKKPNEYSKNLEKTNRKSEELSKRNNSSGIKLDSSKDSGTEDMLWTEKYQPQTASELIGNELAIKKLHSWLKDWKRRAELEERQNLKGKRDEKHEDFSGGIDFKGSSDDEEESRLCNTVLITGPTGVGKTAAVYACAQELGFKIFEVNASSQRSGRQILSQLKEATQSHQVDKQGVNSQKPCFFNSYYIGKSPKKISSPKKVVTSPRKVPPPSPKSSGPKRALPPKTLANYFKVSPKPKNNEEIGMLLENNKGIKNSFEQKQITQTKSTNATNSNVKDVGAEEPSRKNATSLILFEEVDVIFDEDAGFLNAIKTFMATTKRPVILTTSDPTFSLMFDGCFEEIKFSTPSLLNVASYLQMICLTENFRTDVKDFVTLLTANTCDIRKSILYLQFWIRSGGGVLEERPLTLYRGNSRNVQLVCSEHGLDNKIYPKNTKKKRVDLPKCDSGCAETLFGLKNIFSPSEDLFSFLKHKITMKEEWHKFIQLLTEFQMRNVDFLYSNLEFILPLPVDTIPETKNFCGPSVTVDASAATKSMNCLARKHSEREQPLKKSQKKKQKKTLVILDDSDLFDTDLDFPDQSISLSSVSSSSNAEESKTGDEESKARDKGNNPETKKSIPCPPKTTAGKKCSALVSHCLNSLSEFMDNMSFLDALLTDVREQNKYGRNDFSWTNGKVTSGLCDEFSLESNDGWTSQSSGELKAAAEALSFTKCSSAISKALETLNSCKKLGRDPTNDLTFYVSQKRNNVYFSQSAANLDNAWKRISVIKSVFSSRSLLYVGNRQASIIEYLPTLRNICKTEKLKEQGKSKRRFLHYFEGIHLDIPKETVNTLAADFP

COc1cc(CNC(=O)CCCCCCC(C)C)ccc1O
outcome [1]: inactive
Potency [2]: inactive
Potency [3]: inactive
Potency [4]: inactive
Potency [5]: inactive
activation [6]: -5.38%

CN1CCCC1CCOC(C)(c1ccccc1)c1ccc(Cl)cc1 (configuration not stated)
outcome [1]: inactive
Potency [7]: inactive
Potency [4]: inactive
activation [6]: 1.88%

CN(C)S(=O)(=O)c1ccc2c(c1)/C(=C/c1cc3c([nH]1)CCCC3)C(=O)N2
outcome [1]: inactive
Potency [7]: 12.6 µM (active)
Potency [2]: inactive
Potency [3]: inactive
activation [6]: 26.3%

OC1(c2ccc(Cl)cc2)CCN(Cc2c[nH]c3ccccc23)CC1
outcome [1]: inactive
Potency [4]: inactive
activation [6]: 7.75%

Nc1ncnc2c1c(-c1ccc(Oc3ccccc3)cc1)cn2C1CCCC1
outcome [1]: inactive
Potency [7]: inactive
Potency [4]: inactive
activation [6]: -5.06%

C=CCNc1ncnc2ccc(Br)cc12
Potency [7]: inactive
Potency [2]: inactive
Potency [3]: inactive
Potency [4]: inactive
Potency [5]: 7.3 µM (active)

CN1CC(O)C(O)C(O)C1CO (configuration not stated)
Potency [7]: inactive
Potency [2]: inactive
Potency [3]: inactive
Potency [4]: inactive
Potency [5]: inactive

CCCN(CCc1ccccc1)C1CCc2c(O)cccc2C1 (configuration not stated)
outcome [1]: inactive
Potency [2]: inactive
Potency [4]: inactive
Potency [5]: inactive
activation [6]: 1.25%
